Here are results for 96 compounds from PubChem BioAssay AID1063 (University of Pittsburgh Molecular Library Screening Center, 2008).

Hit rate of the full screen: of about 200,000 compounds, about 18,000 (9%) were called active. Cut-off read from the data, not from the text of the source: active = inhibition above about 50%; inactive = the rest. For the sample, actives were picked, then their nearest neighbours and some compounds at random.

The assay is described as follows: Leishmania major promastigote growth inhibition, primary screen (AID 1063).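 Note: promastigotes grown with compound for 44 hours at 28 °C.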 Particulars: Leishmania major promastigotes, resazurin fluorescence viability; at 10 µM; active compounds read high. Background: Alamar Blue is a resazurin reagent that responds to reducing activity.
The inhibition is the change of the read-out against control, counted positive when it falls. `Cn1nnnc1NCc1ccc(Cl)c(Cl)c1`: the inhibition was 6.1% (inactive). To `Cc1ccc2c(Cl)c(C(=O)NCCCn3ccnc3)sc2c1` belongs 99.3% (active); to `Cc1nnc(CN(C)Cc2cn[nH]c2-c2ccc(-c3ccccc3)cc2)o1`, 26.1% (inactive). Turning to `CC1COc2ccccc2N1S(=O)(=O)c1ccccc1` (stereo unspecified), the inhibition is 15.8% (inactive). To `O=C(NC1CCCC1)C(c1ccc(N2CCOCC2)cc1)N(C(=O)c1ccco1)c1ccccc1F` (stereo unspecified) belongs 3.7% (inactive); to `COc1ccc(C(=O)CN(C(=O)c2ccc(Cl)cc2)N2C(=O)c3ccccc3C2=O)cc1`, -4.51% (inactive); to `O=C(Nc1ccc(Sc2ccc(Br)cc2)cc1)c1ccco1`, -2.45% (inactive). For `O=C(CN1CCN(C/C=C/c2ccccc2)CC1)Nc1ccc(F)cc1F`, the inhibition was 77.3% (active). On to `O=S(=O)(c1ccccc1)c1nc(-c2ccccc2F)oc1NCc1cccnc1`, for which the inhibition is 0.99% (inactive). For `CSCc1ccc(C(=O)Nc2cc(C)cc(C)c2)cc1`, the inhibition is -3.2% (inactive). To `c1ccc(CCn2nnnc2CN2CCN(C3CCCC3)CC2)cc1` belongs 85.5% (active). Consider `CC(NC(=O)COC(=O)c1ccc2c(c1)OCO2)c1ccccc1` (stereo unspecified), for which the inhibition was -3.45% (inactive). To `CN(C)c1ccc(/C=N\S(=O)(=O)c2ccccc2)cc1` belongs 51.7% (active); to `COc1ccc(C(C)=O)cc1CSc1nc2nc(C)cc(C)n2n1`, -4.13% (inactive). To `N/C(=N\OC(=O)Cc1ccc([N+](=O)[O-])cc1)c1ccccn1` belongs 98.7% (active); to `O=C(/C=C/c1ccccc1)N/C(=C/c1ccccc1)C(=O)Nc1ccccc1O`, 5.36% (inactive). To `S=C(Nc1ccc2c(c1)OCO2)N1CCCC1` belongs -4.06% (inactive); to `Cc1cc(=O)n2[nH]c(-c3sccc3-n3c(C)ccc3C)cc2n1`, -1.8% (inactive); to `COc1ccccc1N1CCN(CC(=O)NCCc2ccc(S(N)(=O)=O)cc2)CC1`, -5.9% (inactive).

Take `CCOC(=O)c1cnc(-n2nc(C)cc2C)nc1Nc1cccc(C(C)=O)c1`: the inhibition is 4.22% (inactive). The result for `Cc1ccc(CC(=O)Nc2ccc(OC(F)F)c(Cl)c2)cc1C` reads 91.2% (active). As to `O=C(NC(=S)N1CCN(Cc2ccccc2)CC1)c1ccccc1`, the inhibition is 14.1% (inactive). In the case of `COc1cccc(OCCOc2cccc(/C=N/n3cnnc3)c2)c1`, the inhibition is 3.61% (inactive). To `Cc1ccccc1NCC(=O)N/N=C\c1ccc([N+](=O)[O-])s1` belongs 101% (active); to `CN(C)CCCNC(=O)/C=C/c1ccc(OCc2c(F)cccc2Cl)cc1`, 89.1% (active); to `NC(=O)Cc1nc2scc(-c3ccc(Cl)cc3)c2c(=O)[nH]1`, 5.26% (inactive). To `CN(C)CCCNC(=S)NCc1ccc(Cl)cc1` belongs -5.52% (inactive); to `O=C(CC1SCCNC1=O)Nc1ccc(Cl)cc1` (stereo unspecified), -5.68% (inactive). The result for `CC/C(Cc1ccccc1)=N/NC(=O)CCn1nnc2ccccc21` reads -2.64% (inactive); that for `CC(C)(C)NC(=O)CN1CCC(NC(=O)C23CC4CC(CC(C4)C2)C3)CC1`, 3.92% (inactive); that for `Cc1ccc(/C=N/NC(=O)Cn2ccc(C(F)(F)F)n2)o1`, -8.92% (inactive).

In the case of `O=C(CN1C(=O)c2cccc3cccc(c23)C1=O)N1CCCCC1`, the inhibition is 89.8% (active).

For the compound `CC(C)(C)c1ccc(/C=C2\SC(=O)N=C2N)cc1`, the inhibition is 33.6% (inactive). The result for `Cc1onc(C(=O)NCc2ccc(F)cc2)c1[N+](=O)[O-]` reads -5.34% (inactive); that for `COc1ccc(NC(=O)c2c(C)oc3c2CCCC3)cc1`, -5.6% (inactive); that for `C=CCn1c(C)cc(C2=NNC(=NCC)SC2)c1C`, 58.5% (active). The result for `O=C(c1cn(-c2ccccc2)nc1-c1cc2ccccc2oc1=O)N1CCOCC1` reads -2.51% (inactive). To `CCOC(=O)c1c(-c2cccc(N)c2)cn2ccccc12` belongs 0.87% (inactive); to `Cc1ccc(S(=O)(=O)NNC(=O)Nc2cccc3ccccc23)cc1`, 34.5% (inactive); to `O=C(O)CC/C(=N\NC(=O)c1ccc(F)cc1)c1ccc(Br)cc1`, -8.88% (inactive). In the case of `CC(C)NC(=O)c1ccc(Cl)cc1Cl`, the inhibition was -4.71% (inactive). Regarding `COc1ccccc1C(=O)NN1C(=O)C2C3C=CC(O3)C2C1=O` (stereo unspecified), the inhibition was -5.97% (inactive). To `COc1ccc(-c2cc(C(F)(F)F)nc(S(C)(=O)=O)n2)cc1OC` belongs 71.7% (active); to `O=C(COc1cc(Cl)c(Cl)cc1Cl)NCCc1ccccn1`, -5.85% (inactive). To `CC(=O)c1sc(NC(=O)C2=NN(c3ccccc3)C(=O)CC2)nc1C` belongs 2.95% (inactive); to `N/C(=N\OC(=O)CC1CCCCC1)c1ccccc1`, 57.8% (active).

For the compound `OCCC1CN(Cc2cccn2-c2nccs2)CCN1CCc1ccccc1` (stereo unspecified), the inhibition was 11.3% (inactive). The result for `O=C(O)c1ccccc1-c1ccccc1C(=O)Nc1nccs1` reads -1.78% (inactive); that for `COc1ccc(NC(=O)/C(C#N)=C\c2cc(OC)c(OCc3ccc(C(=O)O)cc3)cc2Br)cc1`, 4.82% (inactive). In the case of `O=C(CN1CCSCC1)N/N=C/c1ccc(Cl)cc1`, the inhibition was 7.06% (inactive).

As to `Cc1ccc(C(=O)NCC(=O)O)s1`, the inhibition was -10.9% (inactive). The result for `C=CCOc1c(CNn2cn[nH]c2=S)cccc1OC` reads 25.5% (inactive). To `Cc1cccc(-c2nc3ccccc3c(=O)n2NC(=O)Cc2ccc(Cl)cc2)c1` belongs 53% (active); to `CSc1cc(C)[nH]c(=O)n1`, -7.37% (inactive); to `CC(=O)c1ccc(NC(=S)N(Cc2ccccc2)C(C)C2CC2)cc1` (stereo unspecified), 11.1% (inactive). To `COc1ccc(/C=N/NC(=O)c2ccccc2)cc1OS(=O)(=O)c1ccccc1` belongs 4.68% (inactive); to `N#Cc1ccc(N2Cc3ccccc3/C2=N/C(=O)Nc2ccc(Cl)cc2)cc1`, 71.6% (active); to `COc1ccc(NC(=O)c2cc3nc(-c4ccccc4)cc(C)n3n2)cc1OC`, 19.4% (inactive). In the case of `COc1cccc2c1OCC(CN1CCN(C3CCCCC3)C(CCO)C1)=C2` (stereo unspecified), the inhibition is 11.6% (inactive). To `Cc1cccc(NC(=S)N2CCC(c3nc4ccccc4s3)CC2)c1` belongs -0.22% (inactive); to `Cc1ccc(-c2noc(CCC(=O)Nc3ccccc3N3CCN(C)CC3)n2)cc1`, 57.9% (active). For `COc1cc(CN2CCNC(=O)C2CC(=O)NCCc2ncccc2C)cc(OC)c1` (stereo unspecified), the inhibition is -4.29% (inactive). To `COc1cc([N+](=O)[O-])ccc1NC(=O)CN1CCCC1` belongs -4.3% (inactive); to `CCN(Cc1nc2ccccc2c(=O)[nH]1)Cc1cc(=O)oc2cc(C)c(C)cc12`, 73.8% (active). For the compound `CCc1ccccc1NC(=S)N(CCN1CCCCCC1)Cc1ccco1`, the inhibition was 21.6% (inactive). Consider `Fc1cc(F)c2nc(Nc3nc4c(F)cccc4s3)sc2c1`, for which the inhibition was 64.3% (active).

With `COc1ccc(C(=O)CSc2nnc(-c3ccco3)o2)cc1`, the inhibition was -1.52% (inactive). To `CCn1ccnc1CN1CCCC(C(=O)c2ccc3c4c(cccc24)CC3)C1` (stereo unspecified) belongs 40% (inactive); to `CCCCSc1nc2ccccc2[nH]1`, -4.2% (inactive); to `CN(CC#CCC(c1ccccc1)c1ccccc1)C(C)(C)C`, 100% (active).

As for `COc1cccc(NCCC(=O)c2cccc([N+](=O)[O-])c2)c1`, the inhibition is 85% (active).

For `CC(C)NC(=O)C(=O)NCCN1CCN(S(=O)(=O)c2ccc(Cl)cc2)CC1`, the inhibition was -8.08% (inactive). The result for `Cc1nc(N2CCN(c3ccccn3)CC2)c2c(C)c(C(=O)Nc3ccc(F)cc3)sc2n1` reads 43.6% (inactive); that for `CCNS(=O)(=O)c1ccc(NC(=O)Nc2cccc(OC)c2)cc1`, 3.37% (inactive); that for `COCCNC(=O)c1ccc(-n2c(SCc3cccnc3)nc3ccccc3c2=O)cc1`, -2.65% (inactive). Consider `Brc1ccc(-c2csc(N/N=C/c3ccc4c(c3)OCO4)n2)cc1`, for which the inhibition was 1.9% (inactive).

Turning to `CC(C)(C)OC(=O)N/N=C/c1cn(-c2ccccc2)nc1-c1cccnc1`, the inhibition was 21.8% (inactive). `CCN1CCN(Cc2nc3c(c(=O)n(C)c(=O)n3C)n2CC(=O)c2ccccc2)CC1`: the inhibition was 1.75% (inactive). Consider `O=C(CN1C(=O)NC2(CCCC2)C1=O)NCC1CCCO1` (stereo unspecified), for which the inhibition was -4.12% (inactive). The result for `CCCCCN(C(=O)NC(=O)Nc1cccc(C)c1C)S(C)(=O)=O` reads -14.4% (inactive). In the case of `CCCCC(NC(=O)c1cccc(Br)c1)C(=O)O` (stereo unspecified), the inhibition is 21.1% (inactive). Consider `Cc1cccc(N2C(=O)CC(SC(N)=Nc3ccccc3)C2=O)c1` (stereo unspecified), for which the inhibition was 45.7% (inactive). With `COc1ccc(-c2nnc(SCC(=O)c3ccc4c(c3)OCCO4)o2)cc1`, the inhibition is -4.95% (inactive). Take `CC1CCCC(C)N1/N=C/c1ccccc1OC(F)F` (stereo unspecified): the inhibition was -3.94% (inactive). The result for `CSCC(NS(=O)(=O)c1ccc(C)cc1)C(=O)O` (stereo unspecified) reads -7.96% (inactive); that for `COC(=O)c1ccc(NC(=S)Nc2cccc(C)n2)cc1`, 1.93% (inactive); that for `S=C(Cc1ccc(Cl)cc1)N1CCOCC1`, 1.84% (inactive). To `Cn1cnc([N+](=O)[O-])c1Nc1ccccc1O` belongs -4.52% (inactive). The result for `Cc1ccc(S(=O)(=O)N2CCN(S(=O)(=O)N3CCOCC3)CC2)cc1` reads -6.92% (inactive). As to `CC(=O)c1ccc(NC(=O)CSC(=S)N2CCCC2)cc1`, the inhibition is -5.47% (inactive).

In the case of `CC(C(=O)O)n1cnc2sc3c(c2c1=O)CCCC3` (stereo unspecified), the inhibition was -4.65% (inactive). The result for `COc1ccc(-c2ccc(CCC(=O)O)n2NC(=O)c2ccc(C(C)(C)C)cc2)cc1` reads -4.23% (inactive).

In the case of `Cc1ccccc1Nc1scc(-c2ccc(Br)cc2)[n+]1-c1ccccc1C`, the inhibition is 31% (inactive).

Consider `CCOC(=O)c1ccc(N2C(=O)CC(N3CCN(C(=O)c4ccccc4)CC3)C2=O)cc1` (stereo unspecified), for which the inhibition is -1.97% (inactive).

For `CCOC(=O)c1c(C)[nH]c(C2=NNC(=NC(C)COC)SC2)c1C` (stereo unspecified), the inhibition was 8.5% (inactive).

Take `CCCOC(=O)c1c(NC(=O)c2cnn3c2NC(c2ccccc2)CC3C(F)(F)F)sc2c1CCCC2` (stereo unspecified): the inhibition is 4.09% (inactive).
